# Measurements from the supplement of paper PMC6555819.
# What was measured:
# Assay in all cases: PBM binding z-score (relative to random genomic background probes); higher = stronger binding; sequences stand for … in GC…GCGATTGACAGCGTAGAATGAAGG
# [1] = test system: PPARg:RXRa DBDmut IVT, anti-RXR (DBD mutation: RXRa K156A/R161A, NR concentration 270 nM, RXRa partner concentration 90 nM)
# How it was run: (§1)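 Antibodies against each partner of ligand-free nuclear receptor dimers (one per run) detected binding on custom Agilent 4×180K protein-binding microarrays after 1 h incubation. The double-stranded probes had 34-nt variable regions carrying direct-repeat seeds, single-nucleotide variants, half-site ablations and random human genomic background sequences. Binding z-scores, from regression-normalized fluorescence, use the random background probes as reference.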
# [2] = test system: PPARg:RXRa IVT, anti-PPARg (NR concentration 270 nM, RXRa partner concentration 90 nM)
# How it was run: as §1
# [3] = test system: PPARg DBDmut:RXRa IVT, anti-PPARg (DBD mutation: PPARg1 K132A/R137A, NR concentration 270 nM, RXRa partner concentration 90 nM)
# How it was run: as §1
# [4] = test system: PPARg DBDmut IVT, anti-PPARg (DBD mutation: PPARg1 K132A/R137A, NR concentration 270 nM)
# How it was run: as §1
# [5] = test system: PPARg homodimer (NR concentration 180 nM)
# How it was run: as §1
# [6] = test system: PXR:RXRa (NR concentration 270 nM, RXRa partner concentration 90 nM)
# How it was run: as §1
# [7] = test system: PXR homodimer (NR concentration 270 nM)
# How it was run: as §1
# [8] = test system: RARa:RXR (NR concentration 270 nM, RXRa partner concentration 90 nM)
# How it was run: as §1
# [9] = test system: RARa homodimer (NR concentration 270 nM)
# How it was run: as §1
# [10] = test system: RARb:RXRa (NR concentration 270 nM, RXRa partner concentration 90 nM)
# How it was run: as §1
Sequence,PBM binding z-score [1],PBM binding z-score [2],PBM binding z-score [3],PBM binding z-score [4],PBM binding z-score [5],PBM binding z-score [6],PBM binding z-score [7],PBM binding z-score [8],PBM binding z-score [9],PBM binding z-score [10]
TCATATAGATAAATGCTAGGTGAAAGTCCGATCT,2.73,0.677,0.125,0.81,0.438,0.417,0.256,0.494,1.19,0.184
ATCGAAAGGTCGAGGTGGGTATAGAGAAAGGGAA,0.271,1.55,0.846,1.16,2.17,2.99,0.988,3.5,1.9,4.34
CCTTACGGGTGACTCCAGGTTATAGCATCGGAGT,1.25,1.42,-0.537,-0.755,0.285,1.01,0.0547,1.22,-0.139,0.499
AGTATGAGGTTAAGATCAGGGAAACAGAATACAT,0.462,1.01,0.752,1.37,1.32,1.15,0.499,1.84,0.731,1.98
AGAATGAGGTTATACCTAGATCAGGGAAGAAAGT,2.11,2.02,1.05,0.686,0.0294,0.87,0.227,1.44,-0.0854,1.19
GCGAATGGGGCATCAGCAGGTTACCATAACTTAA,0.757,0.63,-0.741,-0.65,0.165,0.102,-0.437,0.532,-0.444,0.614
ATCGAAAGGTCGAGGTGAGTGTAGAGAAAGGGAA,0.382,2.47,0.918,-0.292,2.56,3.28,0.73,3.41,1.1,3.97
CCAGACAGGTGAAAGGTAACTCTGTCTGGTACGC,2.33,3.16,0.131,-0.269,0.283,1.16,-0.171,2.16,-0.0874,1.24
TCTTGTAGATCAACAGGAGGTTAAGCAAGATCGA,1.61,0.884,0.4,0.795,-0.0893,0.934,0.136,1.22,-0.27,0.659
CCTCGGAGGACAGAAGGCCAGAGCTGTCCGCTTT,-0.668,-1.07,-2.21,-1.68,-0.167,-0.524,-1.34,-0.34,-0.862,0.374
CCTGCTAGATCATGGTCAGCTAATCTACAGTATG,0.393,-0.546,-0.661,-0.698,-0.74,-0.448,-0.524,-0.328,-0.726,-0.0385
TCTCGGAGGAGACGAAGGTCAGAGCTTTCCAGAG,0.916,-0.157,-0.48,-1.43,0.692,1.01,-0.222,1.5,-0.817,2.37
TCTTGTAGATCAAAGGTTAAGAGAGCCGAAGCCT,1.9,3.87,0.236,-0.197,0.759,1.87,-0.162,3.06,0.341,1.9
TAGCCTACGTCATGGGCCAGTATACCACGCGAAC,-0.818,-0.288,-0.41,-0.97,-0.836,-0.57,-0.465,-0.541,-1.11,-0.332
TAGGCTAGGTCATTCAGGGGCCAGTATAGAAAGC,2.09,3.13,1.07,0.104,3.69,2.64,0.0687,3.93,0.404,4.12
ATCGAAAGGTCGAATGTGAGTATACCCACCCGAA,0.065,1.47,1.15,0.649,1.56,2.5,0.558,2.9,0.346,3.72
ACTTACGGGTCAACGAGGTTGTAGCACGCGTATA,3.1,3.83,2.28,1.73,3.47,4.95,1.29,5.07,0.713,4.04
CCTACTGGGCCAAGGTCGTTGATCAGTCAAAGCA,3.4,3.41,-1.53,-1.31,-0.148,0.637,0.241,0.405,-0.549,1.09
CGAACTAGGTCATAACAGGACAGTGAAGGATGAT,7.75,8.05,5.21,4.58,2.38,2.04,0.386,2.3,0.47,3.38
TCTAGCAGGCCAGGGGGTCACTCAAGAGGTACGG,1.72,3.02,2.08,1.84,2.2,4.43,0.579,5.03,0.104,3.16
ATATGTAGGTTACATCCGGGTCATTAAGGCTATG,7.73,7.28,1.96,2.14,1.78,3.52,4.13,3.18,0.456,2.36
CAAACTAGGTCAAAGGTGAAAGTCGAGCCAACCA,8.83,8.9,5.06,3.41,4.11,4.59,0.25,7.31,1.09,4.41
AACACAGGGTCACTAGGCCAGAGTAGGTACGAAT,3.35,5.16,3.43,0.694,5.13,3.16,0.347,4.14,0.685,4.19
TCTAGTTGGTCAAAGGTCACAGACTCGAAATGCG,3.8,6.51,1.4,1.43,5.86,6.19,1.54,7.67,3.5,5.12
AGTCAAAGTTCAGGACGAGGCAACGTAAAGCACG,-0.129,1.26,0.256,0.437,1.12,1.94,0.989,1.89,0.997,4.37

Sequence,PBM binding z-score [1],PBM binding z-score [2],PBM binding z-score [3],PBM binding z-score [4],PBM binding z-score [5],PBM binding z-score [6],PBM binding z-score [7],PBM binding z-score [8],PBM binding z-score [9],PBM binding z-score [10]
TCATATAGGTAAATGCTAGGTGAAAGGCCGATCT,3.92,2.61,1.09,0.912,1.13,0.776,0.428,1.1,1.3,0.655
CCTTACGGGTCACGAGGTTATAGAACGACGAGCG,4.22,5.47,0.77,0.157,2.71,4.54,0.292,6.07,0.736,4.73
CAAACTAGGTCAAGAGCTCAAAGTCCGCTTCCCG,8.17,8.44,4.03,2.91,2.57,1.06,-0.169,2.14,0.0982,3.99
GGAACGAGGGCAAGTTCATAGCAGAGTTTGATGG,4.12,3.14,-0.982,-0.116,0.648,3.66,5.88,1.72,-0.259,3.37
ATCGAAAGGTCGAAGGTGGGTATACCCACCCGAA,-0.494,1.52,0.29,0.264,1.05,2.11,-0.101,3.05,-0.341,3.51
CGAACTAGGTCAAGGACAGTGAGTCTCCGCACGC,8.24,8.49,4.66,1.15,1.2,0.826,-0.0553,1.87,-0.462,3.83
CCTACTGGGCCAAGAAGGTCATTGATGCCGATAA,3.62,3.76,-1.15,-1.07,1.85,3.13,1.54,3.23,0.531,2.76
GATACAGGGACAGCTAGAGGCCAGAGTATGGAAA,-0.328,-0.138,-0.157,-0.323,0.377,-0.289,0.168,0.0222,0.173,0.833
ATATGTAGGTTAAGTGTCATTCAGGTTGGTTCGC,7.37,7.34,2.11,2.12,1.85,1.87,0.52,2.1,1.63,1.99
CCTACCAGGCCAATCTGGGTCACTCAAGGCTTGA,3.85,5.15,-0.114,-1.08,1.37,1.39,0.0886,1.66,0.203,1.71
ATCTCTAGGTAACAAGTTCAGTAAAAGAGAGGAC,3.06,3.22,1.24,1.1,1.34,1.67,1.66,1.57,1.54,1.78
GCTGCTATGTCAGGTTGGTCAGCTAACGGGTACG,0.218,-0.36,-0.641,-1.12,-0.452,-0.319,-0.426,-0.149,-0.632,0.458
GGAACGAGGGCAAGTTGATAGGAGAGTTTGATGG,3.49,2.69,-0.522,0.0128,0.664,0.817,1.15,0.165,-0.204,2.63
AATAGAGGGTCATCGTAGGCCAGAGTACGCACAG,3.35,4.01,0.835,0.46,2.99,4.34,0.066,4.67,1.33,4.25
TCGAGTAGGTTAGTCGGGGGATTCAGCCAACATA,2.61,3.13,3.86,5.11,0.49,0.855,0.0667,0.615,0.264,0.779
ACTAGCAGGCCAAGTTTGGGTGACTCAAACAAAG,0.661,0.765,-1.13,-1.09,-0.815,-0.475,-0.715,-0.198,-0.374,0.418
CAAACTAAGTCACAGAGGTCAAAGTCCGTGCGTA,2.87,3.84,0.32,0.368,4.44,5.86,3.71,6.39,2.59,4.05
TCAGACAGGTGAAGGAAACTCAGGTACGCAGTCG,2.96,0.598,0.181,-0.163,0.667,0.502,0.224,0.564,0.502,0.976
ATCGAAAGGTCGAGGTTAGTATAGAGAAAGGGAA,0.147,1.68,0.823,1.11,3.22,2.65,0.569,3.81,1.39,4.09
CATCAAAGTTCAACTAAGGTAACGTAAAGCACGC,0.365,1.94,1.26,1.35,3.92,5.93,5.95,4.5,3.5,5.37
AGTACGAGGGCAATGAGTTGATAGCACGGGTGGC,1.59,1.15,0.233,0.248,0.203,1.32,5.08,0.221,0.00797,2.08
TCATATTGGTAAATGCTAGGTGAAAGTCCGATCT,2.35,0.751,1.11,1.6,1.32,0.588,0.616,0.882,1.3,0.404
GGAACGAGGGCAAAGTTGATAGGATCTGTCGACG,3.81,4.2,0.474,-0.389,0.743,1.31,0.619,1.58,0.0143,2.41
ATATGTAGGTTAAGGGTCATTAAGGTTGGTTCGC,7.35,7.81,2.09,1.17,3.24,4.92,3.59,5.16,2.38,3.74
